NPC1 promoter act: activators of NPC1 promoter; Huh7 NPC1 promoter luciferase reporter, 24 h; Potency, µM (series often up to 9.22 µM), without a hit: top-dose activation, most hits filed as activators; actives 2.4% (n = 320,000); further: % of control where 0% means no effect; nearly all actives have a fitted effect of over 60% in size
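NPC1 promoter–luciferase Huh7 cells; 24 h compound; luminescence.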
SMN2 splice up: increases expression of the SMN2 splice variant; actives 2.8% (n = 210,000); Potency, µM (series often up to 46.1 µM), for inactives: at the highest dose activity change, positive = activation, most hits filed as activators; AID 1458; HEK293 SMN2-luciferase splicing reporter, luminescence, 30-36 h; further: % of control where 0% means no effect; nearly all actives have a fitted effect of over 55% in size
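HEK293 cells carry an SMN2 minigene-luciferase reporter in which exon 7 inclusion puts luciferase in frame. Cells were seeded at 2000 cells/well, attached for 10-12 hours, then exposed to compounds for 30-36 hours at 37C before ONE-Glo luminescence.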
FLuc modulator: firefly luciferase modulation, counter-screen for miR-21 project. actives 6.9% (n = 360,000). Potency, µM (titrated, usually from 57.5 µM), inactives show top-dose activity change, negative = inhibition, actives largely listed as inhibitors. purified FLuc, Km substrates, luminescence inhibition. P08659. AID 588342;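 further: plate controls were vehicle for no effect and reference inhibitor for full effect; nearly all actives have a fitted effect of over 55% in size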
Target sequence (P08659 whole entry, looked up): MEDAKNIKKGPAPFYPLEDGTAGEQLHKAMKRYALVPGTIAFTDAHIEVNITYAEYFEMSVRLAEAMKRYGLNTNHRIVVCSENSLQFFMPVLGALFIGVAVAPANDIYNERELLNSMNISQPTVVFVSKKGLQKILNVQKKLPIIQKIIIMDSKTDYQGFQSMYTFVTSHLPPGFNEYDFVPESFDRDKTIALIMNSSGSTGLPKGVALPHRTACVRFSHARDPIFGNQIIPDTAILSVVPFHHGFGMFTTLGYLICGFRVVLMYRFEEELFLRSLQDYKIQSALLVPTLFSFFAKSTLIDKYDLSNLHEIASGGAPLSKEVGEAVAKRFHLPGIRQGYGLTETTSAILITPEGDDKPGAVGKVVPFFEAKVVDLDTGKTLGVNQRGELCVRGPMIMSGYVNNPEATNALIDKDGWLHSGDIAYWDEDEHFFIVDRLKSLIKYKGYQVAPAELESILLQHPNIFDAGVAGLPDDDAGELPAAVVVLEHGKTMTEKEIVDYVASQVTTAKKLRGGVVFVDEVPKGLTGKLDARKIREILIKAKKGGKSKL
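Purified P. pyralis luciferase, 10 nM final, with Km-level 10 uM D-luciferin and 10 uM ATP in 50 mM Tris acetate pH 7.5, 10 mM Mg acetate, 0.01% Tween-20, 0.05% BSA; 6-point qHTS titration about 60 µM downward; luminescence read.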
ELG1 genotoxic: induces genotoxicity in HEK293T cells with luciferase-tagged ELG1; Potency, µM (highest dose often 46 µM), inactives show at the highest dose activity change, positive = activation, usual class: activators; actives 1.3% (n = 330,000); HEK293T ELG1-luciferase reporter, luminescence, 16 h; AID 504466; further: % of control where 0% means no effect; nearly all actives have a fitted effect of over 60% in size
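HEK293T cells expressing luciferase-tagged ELG1 were treated with compound or DMSO for 16 hr at 37°C. Luciferase activity was then read after 30 min with ONE-Glo at room temperature; rising signal flags genetic stress.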
p53 reactivation: mutant p53 re-activation in reporter cells; H1299 p53-A138V BP100-luciferase reporter, luminescence, 24 h; actives 0.063% (n = 320,000); Potency, µM (titrated, usually from 92.2 µM), for the others: at the top dose activity change, positive = activation, usual class: activators; further: % of control where 0% means no effect; nearly all actives have a fitted effect of over 45% in size
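H1299 (p53-null), stable ts p53-A138V + BP100-Luc; 1000 cells/well, Opti-MEM/10% FBS; cpd 4 pt, 1:5; 24 h, 37 deg C, 5% CO2; detection reagent 10 min RT; luminescence.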
Rab9 prom act: activators of Rab9 promoter; Huh7 Rab9 promoter-luciferase reporter, luminescence, 24 h; Potency, µM (highest dose often 9.22 µM), for the others: at the top dose activation, negative = inhibition, usual class: activators; actives 2.8% (n = 320,000); AID 485297; further: % of control where 0% means no effect; nearly all actives have a fitted effect of over 60% in size
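Luciferase signal after 10 min detection reagent at ambient indicates Rab9 promoter upregulation; stably transfected Huh7 cells were treated 24 h with compound in DMSO at 37 °C, 5% CO2.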
The depositor's hits bear a star; ? = inconclusive; . = no result given; [ ] = remark or other dose. An excerpt weighted towards active compounds, which were near 7.3% of everything screened. The call rests on the fitted dose curve; in most records, active means well fitted curve in the direction sought with a large enough effect; inconclusive means small, poorly fitted or top-dose-only effect, or another doubt; inactive means no such curve, though single readings can be large; an effect the other way counts as inactive or inconclusive. Potency means the concentration at half of the fitted maximal effect.

SMILES	NPC1 promoter act	SMN2 splice up	FLuc modulator	ELG1 genotoxic	p53 reactivation	Rab9 prom act
CCOc1ccc(N=Nc2c(C)[nH]n(-c3ccccc3)c2=O)cc1	17%	.	?	-5%	3%	4%
O=C(O)c1ccc(COc2ccc(/C=N/NC(=O)c3cccs3)cc2)cc1	2%	-16%	-10%	3%	?	-8%
COc1ccc(CCNc2ncnc3c2nnn3C)cc1	.	.	5%	.	.	.
O=C(N/N=C/c1cc(Br)cs1)c1ccc2c(c1)OCCO2	3%	.	1.3µM*	15%	6%	?
COc1ccccc1OCC(=O)Nc1nc(C)c(C)s1	2.8µM*	.	8.5µM*	?	?	4µM*
O=C(NC12CC3CC(CC(C3)C1)C2)c1ccc(-c2cccc(Cl)c2)o1	2.8µM*	-33%	2.4µM*	?	?	0.89µM*
CCCCC(=O)OCC(=O)c1[nH]c(C)c(C(C)=O)c1C	0%	6%	11µM*	-3%	9%	-3%
CC(=O)c1ccc(NC(=O)c2cnn(-c3cccc(F)c3)c2-n2cccc2)cc1	.	.	-13%	.	.	.
CCOC(=O)C1=C(CS(=O)(=O)c2c(C)cc(C)cc2C)NC(=O)NC1c1cccc(OC)c1 (centres undefined)	.	-9%	-2%	.	.	.
CCOc1ccc2nc(SCC(=O)N3CCN(C(=O)c4ccco4)CC3)sc2c1	0%	-14%	17µM*	-9%	-2%	-6%
CCOC(=O)c1ccc(NC(=O)Nc2ccc(F)cc2)cc1	20%	4%	11µM*	10%	13%	18%
Fc1ccc(-c2cn3cc(C(F)(F)F)cc(Cl)c3n2)cc1	?	13µM*	1.7µM*	?	27%	4.5µM*
COc1ccc(S(=O)(=O)Nc2cc(-c3cn4ccccc4n3)ccc2C)cc1	.	8%	?	.	.	.
Cc1cc2oc3c(c(=O)c2cc1C)C(c1ccc(C(C)C)cc1)N(c1nc(C)c(C)s1)C3=O (centres undefined)	.	5%	1%	.	.	.
O=C(NCc1ccccn1)Nc1ccc(Cl)cc1Cl	3.2µM*	.	?	?	?	?
Cc1ccc(N(CC(=O)N2CCN(c3cc(C)ccc3C)CC2)S(=O)(=O)c2c(C)nn(C)c2C)cc1	.	-17%	-8%	.	.	.
CC1CN(c2ccc(Cl)cc2[N+](=O)[O-])CCN1S(C)(=O)=O (centres undefined)	-2%	-20%	-1%	-4%	-2%	-6%
O=C(/C=N/O)Nc1cccnc1	5%	-9%	-2%	3%	1%	1%
CCCC(=O)Nc1nc2ccc(OCC)cc2s1	2.8µM*	22µM*	11µM*	?	3.2µM*	2.2µM*
COc1ccc(CCNC(=O)C(=O)NCC(c2ccco2)S(=O)(=O)c2ccc(C)cc2)cc1 (centres undefined)	.	.	-1%	.	.	.
CCN(CC)CCCNC(=O)Cc1csc2nc(-c3ccc(Cl)cc3)cn12	.	.	-13%	.	.	.
CC(=O)c1c(C)oc2ccc(OCc3ccccc3)cc12	26%	.	17µM*	12%	24%	27%
COc1cccc2[nH]c(C(=O)NC(C)c3ccccc3)cc12 (centres undefined)	-4%	.	-18%	-4%	1%	-9%
CCOc1ccc(S(=O)(=O)Nc2cccc(-c3ccc(N4CCCCCC4)nn3)c2)cc1	3%	.	8.5µM*	?	?	0%
Cc1cccc(/C=N/NC(=O)c2ccc3c(c2)OCCO3)c1O	0.89µM*	.	0.38µM*	0.13µM*	?	0.5µM*
SMILES	NPC1 promoter act	SMN2 splice up	FLuc modulator	ELG1 genotoxic	p53 reactivation	Rab9 prom act
CCCCOc1ccc(-c2csc(N)n2)cc1[N+](=O)[O-]	2.5µM*	13µM*	3.8µM*	?	?	2.8µM*
COc1ccc(-c2cn3cccnc3n2)cc1NC(=O)Nc1cc(C)ccc1C	19%	10%	2.4µM*	.	.	4%
COc1ccc2nc(/N=C/c3c(C)[nH]n(-c4ccc(C)cc4C)c3=O)sc2c1	0%	18%	27µM*	9%	16%	17%
CN(C)c1ccc(NC(=O)N2CCOCC2)cc1	7%	?	24µM*	15%	?	9%
O=C(COc1ccc(Cl)cc1Cl)NN=C1CCCCC1	0%	-18%	7.6µM*	1%	6%	-7%
O=C(O)CCC(=O)N1N=C(c2ccccc2)CC1c1ccc2c(c1)OCO2 (centres undefined)	-2%	.	0%	-10%	12%	2%
Nc1nc2ccccc2cc1-c1cccs1	4.5µM*	.	11µM*	?	?	?
Clc1ccccc1CSc1ncn(-c2ccccc2)n1	3.5µM*	22µM*	7.6µM*	?	?	?
CN(C)/C=C/C(=O)c1ccccc1	0%	.	-4%	0%	8%	-2%
C[C@H]1C2=C3C(CC[C@H]4C(OCc5ccc(F)cc5C(F)(F)F)OC[C@](C)([C@@H]34)N(C(=O)OC(C)(C)C)C2)C(CO)C1CO (some centres undefined)	.	-1%	.	.	.	.
C/C=C/C(=O)Nc1nnc(C2CCCCC2)s1	-4%	.	27µM*	1%	6%	1%
NC(N)=NS(=O)(=O)c1ccc(NC(=S)NC(=O)c2ccc(Br)cc2)cc1	-2%	-13%	0%	-4%	1%	-2%
NCCSCc1ccccc1Cl	.	-28%[9.22 µM]	.	.	.	.
O=C(Nc1ccccc1)C1C2CCCCC21 (centres undefined)	7%	.	?	8%	.	16%
Cc1nc2nc(-c3ccc(Cl)cc3)cn2nc1C	?	0.71µM*	1.1µM*	?	?	0.35µM*
O=C1CCCc2nc(N3CCc4ccccc43)ncc21	3.2µM*	13µM*	2.7µM*	3.3µM*	?	1.6µM*
CCCCCCOc1ccc(N2C(=O)CC(SCCN)C2=O)cc1 (centres undefined)	3%	.	-16%	2%	-9%	0%
O=C(NCCCn1ccnc1)c1cc(-c2cccnc2)nc2ccc(Br)cc12	-5%	7%	?	-8%	-4%	4%
CCOC(=O)C1(Cc2ccccc2Cl)CCN(C(=O)CN2CCOC2=O)CC1	?	.	11µM*	?	6%	3.5µM*
CCOC(=O)CCSc1nc(C)c2cc(C)c(C)cc2n1	-4%	13%	?	0%	?	-2%
Oc1ccc(Br)cc1-c1cc(-c2ccccc2)n[nH]1	-5%	-20%	-16%	-2%	?	-3%
CNc1sc(C(=O)c2cccs2)c(N)c1-c1nc2ccccc2s1	4µM*	5µM*	2.7µM*	?	?	2.8µM*
N/C(=N\OC(=O)COc1ccc(Cl)cc1Cl)c1ccncc1	2.8µM*	.	3µM*	?	3%	0.63µM*
